Source: PubChem BioAssay AID720523 (National Center for Advancing Translational Sciences (NCATS), 2013)
Among all 1,400 compounds or so, about 25 (2%) were called active. Inconclusive results (about 19%) are left out. Calls follow the shape of the dose curve; as a rule, active = well fitted inhibition curve with a large enough effect; inconclusive = small, poorly fitted or top-dose-only effect; inactive = flat fitted curve, though single readings scatter. A selection follows.

Test: Nrf2 qHTS screen for inhibitors: A549 ARE-Fluc Cytotoxicity Counterscreen for Hit Validation
Settings: A549 ARE-Fluc cells; series mostly up to 46.1 µM
Description: Nrf2 is a transcription factor that maintains cellular redox homoestasis and protects cells from xenobiotics. Nrf2 binds to the antioxidant response element (ARE) to induce gene expression of a broad spectrum of genes that encode for antioxidants. […] Finding a small molecule that act as an inhibitor of Nrf2 function would represent a novel therapeutic target that could lead to improvement in survival of patients undergoing chemo- and/or radio- therapy.
In collaboration with the Biswal laboratory, a cell based, luminescence assay (BugLite) was developed to detect the Nrf2 activity using the A549 ARE_Fluc cells (AID 504648). This assay was coupled with a fluorescence based (CellTiter Fluor) cytotoxicity assay to identify and exclude toxic compounds. This coupled assay was used to evaluate selected compounds for hit validation. The data herein is the result of the CellTiter Fluor assay where decrease in fluorescence signal = cytotoxicity. Inactivity is the desired outcome for this assay.
NIH Chemical Genomics Center [NCGC]
NIH Molecular Libraries Probe Centers Network [MLPCN]
Assay Submitter (PI): Shyam Biswal, Johns Hopkins University
[1] Shibata T., et al., Genetic alteration of Keap1 confers constitutive Nrf2 activation and resistance to chemotherapy in gallbladder cancer. Gastroenterology, 2008.
[2] Sjoblom T., et al., The consensus coding sequences of human breast and colorectal cancers. Science, 2006.
Five uL of cell suspension was dispensed into 1536-well white TC-treated plate using the Kalypsys dispenser to achieve a density of 5000 cells/well in all columns except column 1. The plates were incubated at 37deg C at 5% CO2 for 2 hours before 23 nL of compounds were added with the Kalypsys pin tool equipped with a 1,536-pin array. The control compounds Budesonide and Staurosporine were added at a concentration of 2mM. Budesonide was also added as a 1:10 titration, starting at 200uM, to achieve the dose-response control signal. The plates were incubated for 18-24 hour at 37deg C, 5% CO2 followed by a 5ul addition of 5% FBS OPTI-MEM growing media in column 1 as negative control. One microliter of 5x CellTiter Fluor (Promega) was added to each well and the assay plates were incubated at 37deg C, 5% CO2 for 30 minutes. The fluorescence signal was read using the PerkinElmer ViewLux plate reader (Ex = 405 nm /Em = 525 nm) for a 3 second exposure. After the signal was taken, 3 uL of 3x BugLite was dispensed into all wells. The plates were then incubated at room temperature for 15 minutes. A second ViewLux read (40 sec exposure) was performed to detect the luminescence signal. Cytotoxicity was assessed through the first fluorescent read while biochemical activity against Nrf2 was measured in the luminescent read. The data was normalized to the positive and negative controls.

Compound	outcome
CCC(C)N1C(=O)S/C(=C/c2ccc(Sc3nc4ccccc4[nH]3)o2)C1=O (stereo unspecified)	inactive
CC(C)(C)c1ccc(Oc2ccc(N)cc2)cc1	inactive
CCOc1ccc(S(=O)(=O)N2CCCCC2)cc1NC(=O)CN1CCCC1c1cccs1 (stereo unspecified)	inactive
O/N=C(\C[n+]1ccccc1)c1ccc(Br)cc1	inactive
COc1ccc(C(=O)C[n+]2ccc(N)c(C)c2C)cc1	inactive
Cc1csc[n+]1CCC1CCCCC1	inactive
CCCCNc1nc2c(c(=O)n(C)c(=O)n2C)n1Cc1cccc(OC)c1	inactive
COc1cccc(-c2nc(CS(=O)(=O)CC(=O)N3CCN(c4cc(C)ccc4C)CC3)c(C)o2)c1	inactive
CC(C)Cn1c(N)c(C(=O)COC(=O)CN2C(=O)C3CC=CCC3C2=O)c(=O)n(C)c1=O (stereo unspecified)	inactive
O=C1C=C(c2ccnc3cc(Cl)ccc23)C[C@@H](c2ccc3c(c2)OCO3)C1	inactive
CN(Cc1cccnc1)C(=O)c1cc(COc2ccc3ncccc3c2)on1	inactive
Cc1ccc(NS(=O)(=O)c2cccs2)cc1S(=O)(=O)N1CCCCCC1	inactive
CC(=O)OC(C)C[N+](C)(C)C (stereo unspecified)	inactive
Cn1nccc1C(=O)NC1CCCc2c1cnn2-c1ccc(F)cc1F (stereo unspecified)	inactive
COCCn1c(SCC(=O)Nc2ccccc2F)nc2c(c1=O)SCC2	inactive
CC(=O)N1c2ccc(S(=O)(=O)N3CCCC(C(=O)Nc4cccc(Cl)c4)C3)cc2CC1C (stereo unspecified)	inactive
CC1CCCN(S(=O)(=O)c2ccc(C(=O)Nc3nnc(-c4ccncc4)o3)cc2)C1 (stereo unspecified)	inactive
CC(=O)N1CCCc2cc(S(=O)(=O)N3CCCC(C(=O)N4CCN(c5cccc(Cl)c5)CC4)C3)ccc21 (stereo unspecified)	inactive
O=C(CN1C(=O)c2ccccc2S1(=O)=O)N1CCc2ccccc21	inactive
CC1(C)O[C@@H]2CC3C4C[C@H](F)C5=CC(=O)C=CC5(C)C4C(O)CC3(C)[C@]2(C(=O)CO)O1 (stereo partly specified)	inactive
Cc1ccc(NC(=O)C2CC(=O)N(c3ccc4c(c3)OCCO4)C2)cc1S(=O)(=O)N1CCCCCC1 (stereo unspecified)	inactive
C=CCC1(CC=C)CCCN1C(=O)c1cc(COc2ccc(-n3cncn3)cc2)on1	inactive
COc1ccc(CC(=O)Nc2nc(-c3ccc(F)c(F)c3)cs2)cc1OC	inactive
CC(C)(C)n1ncc2c(=O)n(Cc3ccc(C(=O)c4ccccc4)cc3)cnc21	inactive
Brc1c(CSc2nncc3ccccc23)nc2ccccn12	inactive
CCC(C)(C)c1ccc(Oc2ccc(NC(=O)COC(=O)C3=COCCO3)cc2)cc1	inactive

Compound	outcome
OCCCNc1nccc(-c2cc(Nc3cccc(Cl)c3)ncn2)n1	inactive
CC(=O)N1c2ccc(S(=O)(=O)N3CCCC(C(=O)NCc4ccc(Cl)cc4)C3)cc2CC1C (stereo unspecified)	inactive
Cc1cc(C)c(-c2csc(NC(=O)CCCc3nc4ccccc4c(=O)[nH]3)n2)c(C)c1	inactive
COc1ccc(CCNC(=O)c2ccc(CS(=O)(=O)c3ccc(Br)cc3)o2)cc1OC	inactive
Cc1cccc(N2CCN(C(=O)CCS(=O)(=O)c3ccc4c(c3)NC(=O)C(C)S4)CC2)c1C (stereo unspecified)	inactive
O=C(OCCOc1ccccc1Cl)c1cc(S(=O)(=O)N2CCCCC2)ccc1N1CCOCC1	inactive
Cc1nc(N2CCOCC2)c2c(C)c(C(=O)Nc3ccc(C(F)(F)F)cc3)sc2n1	inactive
Cc1ccc(S(=O)(=O)N2C[C@@H]3CCCC[C@@H]3[C@@H](C)[C@H]2c2cn(Cc3ccccc3)c3ccc(F)cc23)cc1	inactive
Cc1ccc(S(=O)(=O)N2CCN(c3ncnc4ccccc34)CC2)cc1	inactive
COc1ccc(OC)c(Cc2cnc3nc(N)nc(N)c3c2C)c1	inactive
O=C(Nc1ccncc1)c1c(F)cccc1F	inactive
O=C(Nc1ccc(Br)cn1)C1CCN(S(=O)(=O)c2cccs2)CC1	inactive
O=C(CCC(=O)N1CCN(S(=O)(=O)c2ccc(Cl)cc2)CC1)NCc1cccc(C(F)(F)F)c1	inactive
Cc1cc(C(=O)NC2CCCc3c2cnn3-c2cccc(C)c2C)c(C)o1 (stereo unspecified)	inactive
CCOC(=O)c1cnc(-n2nc(C)cc2C)nc1NNc1cc(C)nc(-c2ccccc2)n1	inactive
COc1ccc(N2CCN(C(=O)CSCc3nc(-c4ccccc4Cl)oc3C)CC2)cc1	inactive
CCCOc1ccc(Cc2c(Cl)nc(SC)nc2NC)cc1	inactive
O=c1[nH]c(SCc2cccc(F)c2)nc2ccccc12	inactive
O=C(CSc1nnc2c(n1)[nH]c1ccccc12)NC1CCCCC1	inactive
CCCN(c1ccc(C(C)C)cc1)S(=O)(=O)c1c(C)[nH]c(=O)[nH]c1=O	inactive
CC1CCN(S(=O)(=O)c2ccc(NC(=O)C3CC(=O)N(c4ccccc4)C3)cc2)CC1 (stereo unspecified)	inactive
CCCOc1ccc(C(=O)Nc2ccc3oc(-c4cccc(Cl)c4Cl)nc3c2)cc1	inactive
c1ccc(C(=NNc2nc3ccccc3s2)c2ccccn2)cc1	inactive
CCNS(=O)(=O)c1ccc(CCC(=O)N2CCN(c3cc(Cl)ccc3C)CC2)cc1	inactive
Cc1c(Cl)cccc1NC(=O)Cn1cc(C(=O)c2cccs2)c2ccccc21	inactive
